# From ChEMBL document CHEMBL3988442, “University of Dundee, Small-Polar-MMV Screening Library” (2021)
# Out of some 48,000 compounds screened, about 13,000 (27%) showed an effect of 50% or more. The list shows a part of the results.
# Tested on: Wolbachia pipientis
# Test: Anti-Wolbachia Cell-Based Screen
# Format: functional
# Set-up: scale not given: in the data most compounds retested in dose-response had high values
# Conditions: 5 µM
row,SMILES,Percent Effect
1,COc1ccc(Cl)cc1C(=O)N1C[C@H](C(C)C)[C@@H](N)C1,105.5%
2,Clc1ccc2cccnc2c1CN1CCCC1Cn1cncn1 (centres undefined),-9.545%
3,CC(C(=O)Nc1cccc(F)c1)N(C)CCN1CCOCC1 (centres undefined),11.62%
4,Cc1nc(C2CCCNC2)cc(N(C)CCc2cn[nH]c2)n1 (centres undefined),4.214%
5,CC1CCc2nc(NS(=O)(=O)c3cnn(C)c3)sc2C1 (centres undefined),97.97%
6,CC(C)n1cc(S(=O)(=O)N2CCCCC2)cn1,6.255%
7,CC(C)c1noc(CN2CCCN(Cc3cccs3)CC2)n1,67.59%
8,CN(Cc1cc(Cl)ccc1Cl)Cc1ncnn1C,20.54%
9,NC(=O)c1ccc(-c2nc3c(c(=O)[nH]2)CCNC3)cc1,-6.229%
10,O=C(O)C(F)(F)F.O=C(O)C(F)(F)F.O=C(c1ccncc1)N1CC[C@@H]2CN(C3CCOCC3)CCO[C@@H]2C1,103.2%
11,O=C(O)C(F)(F)F.O=S(=O)(NC1CCC12CCN(CC1CCOCC1)CC2)c1ccccc1 (centres undefined),-4.51%
12,Cc1c(C(=O)NCC(C)(C)S(C)(=O)=O)cccc1-c1ccccn1,90.41%
13,CN(CCc1cn[nH]c1)C(=O)CCc1ccc(Cl)cc1,144.4%
14,COCCCSc1ccc(NC(=O)Nc2cn[nH]c2)cc1,3.134%
15,Fc1ccc(CN2CCC3(CCCN(c4nncs4)C3)C2)cc1.O=C(O)C(F)(F)F (centres undefined),5.699%
16,CC(C)Oc1ccc(C(=O)NCc2ccc3c(c2)CCCN3C)cn1,82.05%
17,Cc1ccc(Oc2ncccc2C(=O)N(C)CCCN(C)C)cc1,116.5%
18,O=C(c1ccc2sccc2c1)N1CCC(C(=O)O)(n2cccn2)CC1,-6.348%
19,COc1ccnc(N2CCC3(CCCN(C(C)C)C3=O)C2)n1 (centres undefined),10.66%
20,CCC(=O)N1CCC2(COCc3c(C)nc(NCc4ccco4)nc32)C1 (centres undefined),0.949%
21,CNC(=O)NC(=O)CCN1CCOC(c2ccc(Br)cc2)C1 (centres undefined),0.8414%
22,Cc1n[nH]c(C)c1CCN(C)C(=O)c1ccc(CCC(C)(C)O)cc1,11.25%
23,CCCc1cc(CNC2CCN(c3cc(C(C)C)nc(C)n3)CC2)on1,93.6%
24,CNC(=O)CN(C)S(=O)(=O)c1c(Br)cc2[nH]c(=O)oc2c1Cl,-6.435%
25,Cc1nc(C)c(CN2CCOC[C@H](Oc3ccccc3)C2)s1,-8.964%
26,CCC(C)(C)n1nnnc1C(c1cccs1)N1CCc2ccccc21 (centres undefined),114.5%

row,SMILES,Percent Effect
1,Cc1cc(C(C)NC(=O)Cn2nc(C)c3ccccc3c2=O)c(C)o1 (centres undefined),-1.65%
2,COc1c(C2CCCN2C(=O)c2ccnc(N(C)C)c2)c(C)nn1C (centres undefined),3.661%
3,Cc1ccc(N2CCCC(NCCCS(C)(=O)=O)C2)nn1 (centres undefined),0.9171%
4,NS(=O)(=O)CCNC(=O)c1cc(Br)c2c(c1)OCCO2,3.55%
5,CC(C)c1noc(CCC(=O)NCC2CCOC2)n1 (centres undefined),7.119%
6,Cc1noc(C(C)C)c1C(=O)NCC1CCN(c2ccccc2)C1 (centres undefined),-7.701%
7,CC(=O)N1CCO[C@@H]2CN(C(=O)NCc3ccccc3)CC[C@@H]2C1,88.95%
8,Cn1cc(-c2csc(N3CCN(C(=O)OC(C)(C)C)CC3)n2)cn1,8.816%
9,Cc1noc(C)c1-c1cccc(C2CCN(CC(=O)N(C)C)CC2)n1,159.5%
10,Cn1ccnc1CNc1ccc(F)c(N2CCCS2(=O)=O)c1,0.7519%
11,Cc1csc(C2(NCc3nnc(-c4ccco4)o3)CCCC2)n1,-3.858%
12,CC(C)C(=O)NC1CC2(CCN(CC(=O)N(C)C)CC2)c2ccccc21.O=C(O)C(F)(F)F (centres undefined),105.8%
13,COc1ccc(C)cc1-n1cnnc1C1CC(=O)N(C)C1 (centres undefined),6.21%
14,CC(C)(C)OC(=O)N1CCCCC1C(=O)NCc1cc[nH]n1 (centres undefined),-6.483%
15,Cc1cnc(CNC(=O)[C@@]23CCO[C@@H]2CCNC3)cn1.O=C(O)C(F)(F)F,84.34%
16,Cc1cccc(C)c1Oc1ncccc1CNC(=O)C1(C)CCCNC1 (centres undefined),9.373%
17,CN(C)C(=O)Cn1c2c(ccc1=O)CC(NCc1cccnc1)CC2 (centres undefined),-16.54%
18,CCc1ncc(C(=O)N(C)Cc2cc(-c3ccncc3)no2)cn1,-12.94%
19,Cn1cc(CN(C(=O)c2ccc(O)c(Cl)c2)C2CC2)cn1,100.3%
20,O=C(NC1CC1)N1CC[C@H]2[C@H]1CCN2c1nncs1.O=C(O)C(F)(F)F,6.883%
21,CCC(NC(=O)CN(C)Cc1ccc(C)o1)c1ccc(C)cc1 (centres undefined),3.05%
22,CCCc1nc(CN2CCCC2Cn2cncn2)no1 (centres undefined),115.4%
23,COCCn1ccc(NCc2sccc2C)n1,-10.57%
24,Cc1cc(C[C@@H]2CCC[C@H]2NCc2ccccc2C)on1.O=C(O)CC(O)(CC(=O)O)C(=O)O,135%
25,CC1CCN(CCNC(=O)c2ccccc2N2CCOCC2)CC1,-0.8532%
26,CC(C)OCCCNC(=O)C1CCC(=O)N(C2CCCC2)C1 (centres undefined),25.57%

row,SMILES,Percent Effect
1,COCCN(Cc1ccc(F)cc1C#N)CC(F)(F)F,-22.68%
2,Cc1cc(N(C)CC2COc3ccccc3O2)nc(C)n1 (centres undefined),-50.37%
3,CC(c1ccccc1)N(C)C(=O)CN1CCN(c2cnccn2)CC1 (centres undefined),-4.354%
4,Cc1ccc(N2N=C(C(=O)N(C)Cc3ccco3)NCC2=O)cc1,2.373%
5,COCCN(Cc1ccc(F)cc1Cl)C(=O)c1cccc[n+]1[O-],-30.73%
6,CN1CCN(c2cc(CNCc3cccc4c3OCO4)ccn2)CC1,11.73%
7,Cc1nc[nH]c1CN1CCCC(CNC(=O)c2ccc(N)nc2)C1 (centres undefined),-15.92%
8,CC(NCC1CCN(CCO)CC1)c1cccc(Cl)c1 (centres undefined),-3.921%
9,CN(Cc1ccc2c(c1)OCCO2)c1ncc(S(N)(=O)=O)s1,-17.53%
10,CC(C)(C)c1ncc2c(n1)CN(C(=O)c1ccc(-n3cnnn3)cc1)C2,-15.52%
11,CN1CCCC1CCn1ccnc1-c1nc2ccccc2[nH]1 (centres undefined),1.274%
12,COc1ncc(-c2ccc(O)cc2)c(OC)n1,83.6%
13,O=S(=O)(c1c(Cl)nc2sccn12)N1CCC2(CCNCC2)C1,-2.285%
14,c1cncc(-c2c[nH]c([C@@H]3COCCN3Cc3ccncc3)n2)c1,-1.952%
15,Cc1noc(C2CCC3(CCN(C(=O)c4ccnnc4)CC3)O2)n1 (centres undefined),98.77%
16,CC(C)N(Cc1nccn1C)C(=O)c1cnc(O)cn1,-3.4%
17,Cc1cccc(-c2noc(CN3CCc4c(ncn4C4CC4)C3)n2)c1,-0.5665%
18,O=S(=O)(CCc1ccccc1)Nc1cc(Cl)ccn1,-16.02%
19,O=C1CN(C(=O)C2CCCOC2)CCN1Cc1ccc(Cl)cc1 (centres undefined),-1.465%
20,Cc1ccccc1C(=O)N1CC(C(=O)NCC2CC2)C2(CCOCC2)C1 (centres undefined),-6.965%
21,CCC(NCCn1cc(C)cn1)C(=O)Nc1cc(C)on1 (centres undefined),-26.17%
22,Cc1cnn(C2CN(Cc3nc(-c4ccccc4C)no3)C2)c1,81.63%
23,O=C(N[C@@H]1CN(C2CCCC2)C[C@@H]2CCCO[C@@H]21)c1cnccn1.O=C(O)C(F)(F)F,-9.219%
24,CCn1cc(C(=O)NCC(OC)c2cccc(Cl)c2)cn1 (centres undefined),4.602%
25,CCC(NC(=O)c1cccc2cc[nH]c12)C(=O)N1CCOCC1 (centres undefined),1.714%
26,O=C1OCCC1N1CCN(c2ccc(O)cc2)CC1 (centres undefined),4.942%

row,SMILES,Percent Effect
1,CC(C)C1CN(C(=O)c2csc(CN(C)C)n2)CCC(=O)N1CC1CC1 (centres undefined),-2.363%
2,O=C(O)C(F)(F)F.O=C(O)C(F)(F)F.c1ccc(CNCC2Cn3nnc(-c4ccncc4)c3CO2)nc1 (centres undefined),9.944%
3,CC(C)(C)CN1CCCC(O)(CN2CCc3[nH]ncc3C2)C1=O (centres undefined),-1.805%
4,O=C(NC1CCN(C2CC2)CC1)NC1CCOc2ccc(Br)cc21 (centres undefined),24.64%
5,CO[C@@H]1CCN(Cc2nccs2)C[C@@H]1Cc1cccc(C)c1.O=C(O)C(F)(F)F,-16.54%
6,Cl.Cl.O=C([C@H]1CCCN1)N1CC2(CCNCC2)c2cc(Cl)ccc21,99.27%
7,Cc1cc(CSc2ccccn2)on1,-1.483%
8,COCCn1cc(C(=O)N2CCCC2c2cc(C)on2)c2ccccc21 (centres undefined),-11.13%
9,NC(=O)C1CCCCN1C(=O)c1ccc(Br)s1 (centres undefined),11.69%
10,CN(C)CCn1ccc2cc(NC(=O)NCc3ccon3)ccc21,-4.037%
11,Cc1nc2c(c(=O)[nH]1)CCN(Cc1ccc3c(c1)CCCN3C)C2,94.44%
12,O=C(C1CCOCC1)N1CCN(CC2CC2)c2ncccc2C1,-9.379%
13,COCCN(Cc1ccc(F)cc1Cl)C(=O)c1ccncc1,-4.791%
14,O=C(C[S+]([O-])c1ccc(F)c(F)c1)NCc1cc(F)cc(F)c1 (centres undefined),-8.156%
15,O=C(NCC1COCc2c(-c3ccncc3)nnn2C1)[C@H]1CCCO1.O=C(O)C(F)(F)F (some centres undefined),13.14%
16,CN(Cc1ccc(-n2cccn2)cc1)Cc1ncc[nH]1,-13.82%
17,CN(C)c1ccc(CNC(=O)NCCc2cccs2)cn1,93.45%
18,CCc1ccc(C2c3nc[nH]c3CCN2Cc2nccn2CC)nc1 (centres undefined),105%
19,CCCc1cc(CNC2CCN(c3nc(C)cc(C)n3)CC2)on1,99.03%
20,COC1CCN(C(=O)CCc2c(C)nc3ccnn3c2C)CC1,2.453%
21,CC(=O)Nc1ccc(C(=O)N(C)C(C)Cc2cc(C)ccn2)cn1 (centres undefined),-9.308%
22,CCC(C)(NCC(=O)NC(=O)NC)c1nc(C)cs1 (centres undefined),-8.328%
23,Cc1ncsc1CN1CCOC(C)(C(N)=O)C1 (centres undefined),122.3%
24,CCC(C)NC(=O)CN1CCOCC1 (centres undefined),4.194%
25,CCOc1ccc(-c2c(-c3ccccc3)ncn2C2CCNC2)cn1 (centres undefined),5.482%
26,CCOc1ccc(-c2cc(=O)n3c(n2)CCCCC3)cc1,126.5%
